Experiments:
Assay in all cases: log2 ratio of Biotin-Ahx-Ub-VS probe labelling (fragment/DMSO); higher = less target engagement (more negative = stronger competition), active = hit call of the paper (q ≤ 0.05, log2 ratio ≤ -1)
Settings in all cases: compound concentration: 200 uM; treatment time: 3 h
USP34 = USP34 (UniProt Q70CQ2)
How it was run: (§1)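 Each value is an average log2 ratio of fragment to vehicle, tested by unpaired t-test. The underlying Spectronaut label-free quantities were global-median-normalised, and only proteins with ≥2 unique peptides were included. Triplicate HEK293T lysate samples (495 µg) were exposed to fragment at 200 µM or vehicle for 3 h, then to Biotin-Ahx-Ub-VS at 0.5 µM final for 1 h, before NeutrAvidin enrichment of labelled DUBs, LysC and trypsin digestion, and diaPASEF LC-MS/MS.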

USP36 = target: T1, USP36 (UniProt Q9P275)
T1 sequence (whole entry): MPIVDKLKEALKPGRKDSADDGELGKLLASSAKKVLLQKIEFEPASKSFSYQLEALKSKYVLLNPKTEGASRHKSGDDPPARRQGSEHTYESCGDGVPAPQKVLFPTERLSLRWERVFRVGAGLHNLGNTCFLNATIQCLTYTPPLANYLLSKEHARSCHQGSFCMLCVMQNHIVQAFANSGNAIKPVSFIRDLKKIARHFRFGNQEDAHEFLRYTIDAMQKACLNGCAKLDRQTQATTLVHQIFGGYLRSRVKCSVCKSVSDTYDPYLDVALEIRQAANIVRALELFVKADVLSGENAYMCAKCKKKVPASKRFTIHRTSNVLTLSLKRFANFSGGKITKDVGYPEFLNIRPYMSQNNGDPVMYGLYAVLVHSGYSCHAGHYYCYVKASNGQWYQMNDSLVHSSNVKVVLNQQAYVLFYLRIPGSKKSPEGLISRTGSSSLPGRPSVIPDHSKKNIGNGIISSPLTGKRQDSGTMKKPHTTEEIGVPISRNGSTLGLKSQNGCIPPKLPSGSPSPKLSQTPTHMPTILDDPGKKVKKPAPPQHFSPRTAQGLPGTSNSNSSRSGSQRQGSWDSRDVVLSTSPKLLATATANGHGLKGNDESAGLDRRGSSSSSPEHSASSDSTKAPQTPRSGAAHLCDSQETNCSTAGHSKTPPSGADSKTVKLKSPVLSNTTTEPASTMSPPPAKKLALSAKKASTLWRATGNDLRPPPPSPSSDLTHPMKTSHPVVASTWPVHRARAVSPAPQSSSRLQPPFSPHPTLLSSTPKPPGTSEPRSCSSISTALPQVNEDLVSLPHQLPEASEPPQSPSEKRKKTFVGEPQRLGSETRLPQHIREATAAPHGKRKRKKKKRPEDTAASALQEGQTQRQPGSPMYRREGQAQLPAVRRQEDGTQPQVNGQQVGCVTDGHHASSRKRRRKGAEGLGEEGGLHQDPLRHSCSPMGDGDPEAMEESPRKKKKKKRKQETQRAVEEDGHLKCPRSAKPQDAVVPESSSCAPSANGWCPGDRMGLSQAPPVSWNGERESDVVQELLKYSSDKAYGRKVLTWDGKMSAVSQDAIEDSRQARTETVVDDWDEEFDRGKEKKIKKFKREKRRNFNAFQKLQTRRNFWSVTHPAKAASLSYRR
How it was run: as §1

USP38 = target: T2, USP38 (UniProt Q8NB14)
T2 sequence (whole entry): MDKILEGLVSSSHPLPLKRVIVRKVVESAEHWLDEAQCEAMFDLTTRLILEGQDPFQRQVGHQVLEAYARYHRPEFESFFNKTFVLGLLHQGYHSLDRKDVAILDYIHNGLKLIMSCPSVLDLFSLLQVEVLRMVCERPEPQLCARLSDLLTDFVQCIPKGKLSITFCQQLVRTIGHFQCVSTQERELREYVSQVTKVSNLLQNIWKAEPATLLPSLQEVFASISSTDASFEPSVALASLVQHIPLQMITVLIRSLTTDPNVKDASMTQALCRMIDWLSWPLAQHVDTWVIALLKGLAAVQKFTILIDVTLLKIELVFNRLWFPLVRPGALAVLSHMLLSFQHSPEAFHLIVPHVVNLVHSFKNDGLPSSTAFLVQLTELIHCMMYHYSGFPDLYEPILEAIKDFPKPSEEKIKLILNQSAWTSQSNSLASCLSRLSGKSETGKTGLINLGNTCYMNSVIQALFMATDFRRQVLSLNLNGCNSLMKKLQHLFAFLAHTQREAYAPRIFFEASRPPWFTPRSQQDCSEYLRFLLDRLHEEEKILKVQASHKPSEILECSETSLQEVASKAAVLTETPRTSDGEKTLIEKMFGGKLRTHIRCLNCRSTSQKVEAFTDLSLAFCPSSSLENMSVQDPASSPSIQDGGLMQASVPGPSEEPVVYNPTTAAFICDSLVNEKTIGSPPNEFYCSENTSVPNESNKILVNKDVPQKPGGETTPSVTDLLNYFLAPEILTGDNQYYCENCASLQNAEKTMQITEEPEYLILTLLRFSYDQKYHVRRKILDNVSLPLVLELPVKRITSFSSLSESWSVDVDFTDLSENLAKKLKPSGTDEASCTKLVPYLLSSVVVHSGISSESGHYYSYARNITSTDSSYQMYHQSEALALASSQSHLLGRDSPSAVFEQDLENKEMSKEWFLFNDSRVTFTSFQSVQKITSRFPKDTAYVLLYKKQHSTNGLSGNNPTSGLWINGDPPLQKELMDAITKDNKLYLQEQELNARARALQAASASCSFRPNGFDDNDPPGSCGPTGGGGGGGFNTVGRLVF
How it was run: as §1

USP39 = target: T3, USP39 (UniProt Q53GS9)
T3 sequence (whole entry): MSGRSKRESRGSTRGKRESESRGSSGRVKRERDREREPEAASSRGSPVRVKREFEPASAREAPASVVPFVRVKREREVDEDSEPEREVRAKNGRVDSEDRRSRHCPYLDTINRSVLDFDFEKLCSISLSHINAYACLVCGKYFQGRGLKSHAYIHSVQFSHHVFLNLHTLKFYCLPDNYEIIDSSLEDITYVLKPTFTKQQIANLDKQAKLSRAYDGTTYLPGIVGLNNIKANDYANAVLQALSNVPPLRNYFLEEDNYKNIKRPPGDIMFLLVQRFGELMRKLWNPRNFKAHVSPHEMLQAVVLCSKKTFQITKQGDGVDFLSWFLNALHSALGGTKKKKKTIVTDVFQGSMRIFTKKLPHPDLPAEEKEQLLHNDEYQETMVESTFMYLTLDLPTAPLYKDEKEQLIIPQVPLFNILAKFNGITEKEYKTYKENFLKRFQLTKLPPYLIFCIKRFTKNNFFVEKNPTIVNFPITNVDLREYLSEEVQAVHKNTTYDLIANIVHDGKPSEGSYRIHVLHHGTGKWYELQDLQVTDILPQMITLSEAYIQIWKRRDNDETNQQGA
How it was run: as §1

USP4 = target: T4, USP4 (UniProt Q13107)
T4 sequence (whole entry): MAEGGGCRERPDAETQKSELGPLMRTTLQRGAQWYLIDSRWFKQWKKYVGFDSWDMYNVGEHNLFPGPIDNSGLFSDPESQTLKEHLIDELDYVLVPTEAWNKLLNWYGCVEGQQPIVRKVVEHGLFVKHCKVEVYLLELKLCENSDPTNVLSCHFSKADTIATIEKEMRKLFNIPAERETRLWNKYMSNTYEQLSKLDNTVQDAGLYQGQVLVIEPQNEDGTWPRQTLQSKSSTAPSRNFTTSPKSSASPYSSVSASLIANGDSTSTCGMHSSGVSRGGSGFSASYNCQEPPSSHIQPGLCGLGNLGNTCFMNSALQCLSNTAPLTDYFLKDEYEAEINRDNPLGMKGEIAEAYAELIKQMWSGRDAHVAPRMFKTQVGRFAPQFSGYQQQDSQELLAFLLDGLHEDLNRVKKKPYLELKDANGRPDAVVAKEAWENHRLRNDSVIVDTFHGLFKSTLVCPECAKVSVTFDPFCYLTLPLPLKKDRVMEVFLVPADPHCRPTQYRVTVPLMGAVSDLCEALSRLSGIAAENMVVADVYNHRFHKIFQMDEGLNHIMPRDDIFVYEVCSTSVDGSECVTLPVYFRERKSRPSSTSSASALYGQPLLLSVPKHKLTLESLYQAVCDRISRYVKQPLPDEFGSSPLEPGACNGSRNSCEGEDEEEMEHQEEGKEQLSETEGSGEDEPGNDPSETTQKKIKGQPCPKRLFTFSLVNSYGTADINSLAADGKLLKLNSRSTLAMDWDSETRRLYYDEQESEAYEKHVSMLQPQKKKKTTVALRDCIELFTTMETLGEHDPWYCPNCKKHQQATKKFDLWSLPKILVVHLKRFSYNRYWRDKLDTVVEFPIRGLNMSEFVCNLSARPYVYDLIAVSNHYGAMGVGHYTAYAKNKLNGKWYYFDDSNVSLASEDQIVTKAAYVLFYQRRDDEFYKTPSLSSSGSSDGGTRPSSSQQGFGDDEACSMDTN
How it was run: as §1

Measured: log2 ratio of Biotin-Ahx-Ub-VS probe labelling

Sequence of USP34 (Q70CQ2 whole entry, the tested form may be a part): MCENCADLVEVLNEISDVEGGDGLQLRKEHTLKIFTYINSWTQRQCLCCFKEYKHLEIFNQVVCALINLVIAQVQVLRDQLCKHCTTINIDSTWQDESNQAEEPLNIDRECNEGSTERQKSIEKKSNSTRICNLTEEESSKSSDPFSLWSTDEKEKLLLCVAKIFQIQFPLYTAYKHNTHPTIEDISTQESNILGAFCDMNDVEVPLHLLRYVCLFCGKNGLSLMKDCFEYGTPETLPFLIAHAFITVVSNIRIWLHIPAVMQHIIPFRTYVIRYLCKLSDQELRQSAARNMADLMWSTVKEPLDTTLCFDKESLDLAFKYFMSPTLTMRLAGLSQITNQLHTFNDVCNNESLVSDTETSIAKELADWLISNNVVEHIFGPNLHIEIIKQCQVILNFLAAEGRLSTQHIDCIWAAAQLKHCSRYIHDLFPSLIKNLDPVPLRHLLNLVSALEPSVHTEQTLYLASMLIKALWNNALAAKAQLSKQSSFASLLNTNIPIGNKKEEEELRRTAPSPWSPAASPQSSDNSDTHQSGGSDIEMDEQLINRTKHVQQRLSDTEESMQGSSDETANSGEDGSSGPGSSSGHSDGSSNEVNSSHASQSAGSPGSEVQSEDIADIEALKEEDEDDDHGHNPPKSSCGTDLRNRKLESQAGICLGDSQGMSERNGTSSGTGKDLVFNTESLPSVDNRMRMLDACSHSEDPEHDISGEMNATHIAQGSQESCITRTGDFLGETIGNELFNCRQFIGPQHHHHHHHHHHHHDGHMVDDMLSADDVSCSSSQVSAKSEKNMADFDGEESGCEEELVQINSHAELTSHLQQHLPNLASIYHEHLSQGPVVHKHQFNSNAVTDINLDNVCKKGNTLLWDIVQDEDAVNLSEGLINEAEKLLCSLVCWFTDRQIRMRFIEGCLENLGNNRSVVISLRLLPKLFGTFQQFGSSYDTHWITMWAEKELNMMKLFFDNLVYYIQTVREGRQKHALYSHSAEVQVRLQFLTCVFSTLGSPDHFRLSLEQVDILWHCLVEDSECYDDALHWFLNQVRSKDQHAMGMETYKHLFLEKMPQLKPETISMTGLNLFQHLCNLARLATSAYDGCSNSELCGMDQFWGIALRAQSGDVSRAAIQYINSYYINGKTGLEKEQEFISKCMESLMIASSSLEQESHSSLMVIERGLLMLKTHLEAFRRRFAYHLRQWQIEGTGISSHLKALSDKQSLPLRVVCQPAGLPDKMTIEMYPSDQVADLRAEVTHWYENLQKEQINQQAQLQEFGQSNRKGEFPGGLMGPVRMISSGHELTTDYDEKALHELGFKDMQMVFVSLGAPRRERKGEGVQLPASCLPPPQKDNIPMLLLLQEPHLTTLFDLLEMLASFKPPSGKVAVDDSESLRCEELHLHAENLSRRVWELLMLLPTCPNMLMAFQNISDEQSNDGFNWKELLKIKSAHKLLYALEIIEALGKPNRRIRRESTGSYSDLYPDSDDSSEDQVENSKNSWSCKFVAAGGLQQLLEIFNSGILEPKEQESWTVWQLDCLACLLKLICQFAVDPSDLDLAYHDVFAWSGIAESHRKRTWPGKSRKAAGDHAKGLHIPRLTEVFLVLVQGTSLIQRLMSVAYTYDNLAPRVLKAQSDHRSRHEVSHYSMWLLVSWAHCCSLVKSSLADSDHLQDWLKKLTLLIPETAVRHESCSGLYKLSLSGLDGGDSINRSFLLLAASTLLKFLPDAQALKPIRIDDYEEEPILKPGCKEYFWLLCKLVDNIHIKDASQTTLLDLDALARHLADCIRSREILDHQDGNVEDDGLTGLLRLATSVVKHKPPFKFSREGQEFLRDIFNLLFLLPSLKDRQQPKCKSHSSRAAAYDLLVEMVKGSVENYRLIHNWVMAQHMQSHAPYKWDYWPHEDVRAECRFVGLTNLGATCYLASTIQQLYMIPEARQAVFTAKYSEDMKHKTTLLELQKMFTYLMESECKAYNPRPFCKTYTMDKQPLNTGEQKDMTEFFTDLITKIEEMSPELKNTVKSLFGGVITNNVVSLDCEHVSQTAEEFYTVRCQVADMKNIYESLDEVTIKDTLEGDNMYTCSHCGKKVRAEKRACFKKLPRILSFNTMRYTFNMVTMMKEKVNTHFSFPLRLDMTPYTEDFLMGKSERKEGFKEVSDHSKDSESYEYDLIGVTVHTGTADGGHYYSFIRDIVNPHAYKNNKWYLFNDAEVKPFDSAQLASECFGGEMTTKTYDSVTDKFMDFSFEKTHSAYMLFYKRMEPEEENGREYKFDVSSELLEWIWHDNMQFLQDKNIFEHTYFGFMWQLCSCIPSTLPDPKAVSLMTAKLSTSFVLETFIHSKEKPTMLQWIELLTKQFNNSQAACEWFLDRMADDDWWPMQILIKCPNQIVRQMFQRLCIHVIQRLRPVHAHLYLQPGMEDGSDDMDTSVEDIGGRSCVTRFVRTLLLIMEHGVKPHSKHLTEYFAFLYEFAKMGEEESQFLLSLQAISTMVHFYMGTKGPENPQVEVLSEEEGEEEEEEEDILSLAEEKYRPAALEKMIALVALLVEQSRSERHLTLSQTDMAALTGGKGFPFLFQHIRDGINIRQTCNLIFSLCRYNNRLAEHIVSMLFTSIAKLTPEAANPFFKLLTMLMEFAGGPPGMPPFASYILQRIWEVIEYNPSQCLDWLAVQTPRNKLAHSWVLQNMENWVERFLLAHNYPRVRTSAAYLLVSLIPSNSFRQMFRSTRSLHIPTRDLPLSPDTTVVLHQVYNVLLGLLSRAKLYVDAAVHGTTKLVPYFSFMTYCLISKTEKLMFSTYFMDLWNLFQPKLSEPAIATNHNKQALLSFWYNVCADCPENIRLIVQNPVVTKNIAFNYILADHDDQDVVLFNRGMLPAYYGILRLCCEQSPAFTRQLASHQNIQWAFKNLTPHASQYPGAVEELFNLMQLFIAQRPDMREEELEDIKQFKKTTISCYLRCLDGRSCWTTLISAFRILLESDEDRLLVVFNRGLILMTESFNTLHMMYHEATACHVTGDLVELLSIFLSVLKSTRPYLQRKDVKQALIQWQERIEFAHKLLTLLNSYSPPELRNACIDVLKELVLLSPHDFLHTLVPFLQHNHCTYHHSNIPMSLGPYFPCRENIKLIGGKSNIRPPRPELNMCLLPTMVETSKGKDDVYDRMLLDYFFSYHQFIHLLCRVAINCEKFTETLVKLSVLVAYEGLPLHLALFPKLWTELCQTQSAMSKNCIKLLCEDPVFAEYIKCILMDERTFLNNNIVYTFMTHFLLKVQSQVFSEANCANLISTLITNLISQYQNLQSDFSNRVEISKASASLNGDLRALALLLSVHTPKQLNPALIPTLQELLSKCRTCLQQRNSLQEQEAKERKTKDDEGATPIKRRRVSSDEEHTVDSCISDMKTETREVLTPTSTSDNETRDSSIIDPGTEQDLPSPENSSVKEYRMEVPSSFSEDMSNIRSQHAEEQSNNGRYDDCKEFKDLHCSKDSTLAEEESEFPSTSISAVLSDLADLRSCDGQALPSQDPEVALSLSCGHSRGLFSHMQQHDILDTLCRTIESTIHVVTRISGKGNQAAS

O=C(CCl)N1CCOCC1C1CC1 (stereo not given)
inactive: USP34 0.0844 | USP36 -0.0397 | USP38 0.0391 | USP39 0.265 | USP4 -0.101
